Measurements as given in PubChem BioAssay AID1159580 (chemical genetic matrix, 2015).
About 2,000 (36%) of roughly 5,500 compounds were called active. Roughly 18% stayed inconclusive and do not appear here. Cut-off read from the data, not from the text of the source: active = normalized growth mostly below about 0.91 (no sharp cut-off); inconclusive = no clear call, values can overlap the other calls; inactive = mostly above about 0.92. The list shows a part of the results.

Experiment: chemical genetic growth profiling, strain panel (AID 1159580);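 note: tested at 20 µM; growth read once vehicle control cultures reached saturation at 30 °C; 1 = growth at the plate median or of vehicle wells; lower values mean less growth of the strain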
Settings: S. cerevisiae deletion strains, growth OD

Measured: normalized growth

CC1(C)O[C@@H]2CC3C4CCC5=CC(=O)C=C[C@]5(C)C4[C@@H](O)C[C@]3(C)[C@]2(C(=O)CO)O1 (some centres not stated)
inactive: locus YAL021C, strain ccr4, hits give low values 1.01 | locus YAL026C, strain drs2, hits give low values 1.01 | locus YAL030W, strain snc1, hits give low values 1.01 | locus YBL061C, strain skt5, hits give low values 1 | locus YBR009C, strain hhf1, hits give low values 1.01 | locus YBR023C, strain chs3, hits give low values 1 | locus YBR171W, strain sec66, hits give low values 0.994 | locus YBR231C, strain swc5, hits give low values 1.01 | locus YBR279W, strain paf1, hits give low values 1.01 | locus YCL011C, strain gbp2, hits give low values 1 | locus YCL016C, strain dcc1, hits give low values 1.01 | locus YCL061C, strain MRC1, hits give low values 0.999 | locus YCL069W, strain vba3, hits give low values 0.995 | locus YCR088W, strain abp1, hits give low values 0.993 | locus YDL005C, strain med2, hits give low values 0.999 | locus YDL040C, strain nat1, hits give low values 1 | locus YDR001C, strain nth1, hits give low values 0.999 | locus YDR069C, strain doa4, hits give low values 1 | locus YDR137W, strain rgp1, hits give low values 0.998 | locus YDR159W, strain sac3, hits give low values 1.02 | locus YDR195W, strain ref2 1 | locus YDR297W, strain sur2, hits give low values 1 | locus YDR334W, strain swr1, hits give low values 1.01 | locus YDR335W, strain msn5, hits give low values 1.01 | locus YDR392W, strain spt3, hits give low values 0.983 | locus YEL003W, strain gim4, hits give low values 1.01 | locus YEL037C, strain rad23, hits give low values 0.994 | locus YEL061C, strain CIN8 (second series), hits give low values 1 | locus YER015W, strain faa2, hits give low values 1.01 | locus YER016W, strain bim1, hits give low values 0.995 | locus YER111C, strain swi4, hits give low values 1 | locus YER155C, strain BEM2 (second series), hits give low values 0.984 | locus YFR010W, strain ubp6, hits give low values 0.996 | locus YGL167C, strain pmr1, hits give low values 1.01 | locus YGL173C, strain kem1, hits give low values 1.01 | locus YGL227W, strain vid30, hits give low values 0.998 | locus YGL240W, strain doc1, hits give low values 1.01 | locus YGL253W, strain hxk2, hits give low values 1 | locus YHR013C, strain ard1, hits give low values 1.02 | locus YHR027C, strain rpn1, hits give low values 1.01 | locus YHR030C, strain SLT2, hits give low values 0.988 | locus YHR079C, strain IRE1, hits give low values 0.974 | locus YHR142W, strain chs7, hits give low values 1.01 | locus YJL092W, strain hpr5, hits give low values 0.997 | locus YJL095W, strain BCK1 (second series), hits give low values 1.01 | locus YJL095W, strain BCK1, hits give low values 0.985 | locus YJL115W, strain asf1, hits give low values 1 | locus YJL129C, strain trk1, hits give low values 1.03 | locus YJL154C, strain vps35, hits give low values 0.996 | locus YJL164C, strain tpk1, hits give low values 1.01 | locus YJL166W, strain qcr8, hits give low values 1.01 | locus YJL187C, strain SWE1, hits give low values 1 | locus YJR066W, strain TOR1, hits give low values 0.95 | locus YKL160W, strain elf1, hits give low values 1.02 | locus YKR026C, strain gcn3, hits give low values 0.982 | locus YKR091W, strain srl3, hits give low values 1.01 | locus YLL001W, strain dnm1, hits give low values 1 | locus YLL026W, hits give low values 1 | locus YLL041C, strain sdh2, hits give low values 1 | locus YLR027C, strain aat2, hits give low values 1.01 | locus YLR113W, strain HOG1, hits give low values 0.963 | locus YLR221C, strain rsa3, hits give low values 1.01 | locus YLR258W, strain gsy2, hits give low values 1 | locus YLR262C, strain YPT6 (second series), hits give low values 1.01 | locus YLR320W, strain mms22, hits give low values 1.01 | locus YLR342W, strain FKS1, hits give low values 1.02 | locus YLR357W, strain rsc2, hits give low values 0.976 | locus YLR370C, strain arc18, hits give low values 1.01 | locus YLR384C, strain iki3, hits give low values 1.01 | locus YML120C, strain ndi1, hits give low values 1.01 | locus YMR058W, strain fet3, hits give low values 1.02 | locus YMR125W, strain sto1, hits give low values 0.992 | locus YMR129W, hits give low values 1.01 | locus YMR205C, strain PFK2, hits give low values 0.978 | locus YMR231W, strain pep5, hits give low values 1 | locus YNL071W, strain lat1, hits give low values 0.998 | locus YNL183C, strain NPR1, hits give low values 0.918 | locus YNL209W, strain ssb2, hits give low values 1.02 | locus YNL248C, strain rpa49, hits give low values 1.01 | locus YNL322C, strain KRE1 (second series), hits give low values 0.998 | locus YNR049C, strain mso1, hits give low values 1.01 | locus YOR001W, strain rrp6, hits give low values 1.01 | locus YOR070C, strain gyp1, hits give low values 1 | locus YOR080W, strain dia2, hits give low values 1 | locus YOR083W, strain WHI5, hits give low values 1.02 | locus YOR106W, strain vam3, hits give low values 1 | locus YOR231W, strain MKK1, hits give low values 0.983 | locus YOR265W, strain rbl2, hits give low values 1.01 | locus YOR270C, strain vph1, hits give low values 1.03 | locus YOR290C, strain snf2, hits give low values 1.01 | locus YPL051W, strain arl3, hits give low values 1 | locus YPL078C, strain atp4, hits give low values 0.995 | locus YPL106C, strain sse1, hits give low values 0.998 | locus YPL240C, strain hsp82, hits give low values 1 | locus YPL256C, strain CLN2, hits give low values 0.996

C=CCN1CCc2cccc3c2[C@H]1Cc1ccc(O)c(O)c1-3
inactive: locus YAL040C, strain CLN3, hits give low values 0.942 | locus YER002W, strain NOP16, hits give low values 0.976 | locus YGR078C, strain PAC10, hits give low values 0.979 | locus YNL175C, strain NOP13, hits give low values 0.966 | locus YNL197C, strain WHI3, hits give low values 0.961 | locus YNL224C, strain SQS1, hits give low values 0.985
active: locus YCL061C, strain MRC1 (second series), hits give low values 0.481 | locus YDR363W, strain ESC2, hits give low values 0.516 | locus YJR075W, strain HOC1, hits give low values 0.199 | locus YNL128W, strain TEP1, hits give low values 0.888 | locus YNL322C, strain KRE1, hits give low values 0.152 | locus YOR083W, strain WHI5 (second series), hits give low values 0.712
